CDC25B-CDK2 inh – human CDC25B-CDK2/CyclinA binding inhibition; HTRF CDC25B-CDK2/CyclinA binding, anti-His/anti-Flag; stronger effect = higher value; AID 1259370; 94,000 compounds, 0.72% hits; P30305+P24941; z-score (no concentration beside the values); in the data active means z-score above about 3.2
TAR Tat displ – HIV-1 TAR-Tat binding disruption; HIV-1 TAR RNA, Tat peptide displacement FRET; stronger effect = higher value; AID 1259389; z-score (test concentration not listed); 100,000 compounds, 0.6% hits; active means z-score of 3 or more in at least 2 runs
* marks the source's active call; other numbers are inactive results; . = no result shown. This is a sample that favours compounds with a hit; in the whole collection about 0.9% have one here.

SMILES	CDC25B-CDK2 inh	TAR Tat displ
COc1cc(C2NC(=O)NC(O)(C(F)(F)F)C2C(=O)c2ccccc2)ccc1O (stereo not drawn)	-1.7	.
O=C(Nc1ccc(F)cc1F)c1noc2c1CSc1ccccc1-2	-1.7	1.1
COc1cccc2c1Oc1[nH]c(-c3ccccc3F)nc(=S)c1C2	-0.72	-0.18
CCOc1ccccc1NC(=O)N1c2ccccc2NC2=C(C(=O)CCC2)C1c1cccs1 (stereo not drawn)	.	21*
CC1CCCCN1CCN1C(=O)c2ccc(-c3ccco3)n2CC1(C)C(=O)NC1CCCCC1 (stereo not drawn)	.	-3.2
CCOc1cc(C2CC(=O)N3CN(c4ccc(F)cc4)CSC3=C2C#N)ccc1O (stereo not drawn)	1.4	30*
CSc1ccccc1NC(=S)Nc1ccc(Cl)cc1	-1.5	.
O=C(NCC1COc2ccccc2O1)Nc1ccc(Cl)cc1 (stereo not drawn)	-0.86	.
Cc1ccc(C(=O)c2cnc3cc4c(cc3c2N2CCC(C(N)=O)CC2)OCO4)cc1C	2.7	17*
O=S(=O)(O)c1ccc2[nH]c(=S)sc2c1	-0.66	.
O=C(NC1CC1)c1ccc2cccc(O)c2n1	.	1.7
Cc1c(C(=O)O)sc2ncnc(NCc3cccs3)c12	.	9.8*
COc1ccc(-c2nc(CSc3nc4ccncc4[nH]3)c(C)o2)cc1	-1.2	0.26
CCOC(=O)C1CCN(c2cc(NCCOC)c3c4c(onc24)-c2ccccc2C3=O)CC1	-1.3	1.3
COc1ccc(S(=O)(=O)OCC(F)([N+](=O)[O-])[N+](=O)[O-])cc1Br	4.2*	.
O=C(Nc1ccc(Cl)cc1)c1cc2ccccc2c(=O)s1	-1.6	-0.07
CC(C)NC(=O)c1sc(=S)n2c1[nH]c(=O)c1ccc(C(=O)NC(C)c3ccccc3)cc12 (stereo not drawn)	.	0.68
O=C(O)CCCNc1cc(N2CCN(C3CCCCC3)CC2)c2noc3c2c1C(=O)c1ccccc1-3	13*	-3.4
COc1ccc(-c2c3c(=O)n(C)c(=O)n(C)c3c3n2-c2ccccc2NC3c2cc(O)ccc2O)cc1 (stereo not drawn)	-1.8	21*
O=c1cc(-c2ccc(O)cc2)oc2cc(O)cc(O)c12	0.12	3.4
COC(=O)c1ccc(N2CSC3=C(C#N)C(c4ccc(F)cc4)CC(=O)N3C2)cc1 (stereo not drawn)	6.6*	-0.31
COc1ccc(N2CSC3=C(C#N)C(c4ccc(Br)cc4)CC(=O)N3C2)cc1 (stereo not drawn)	5.3*	-1.4
N#CC1=C2SCN(c3ccccc3F)CN2C(=O)CC1c1ccccc1 (stereo not drawn)	6.5*	0.23
Clc1cccc(N2CCN(c3nn4cnnc4c4ccccc34)CC2)c1	-1.6	-1.9
CC1CN(C(=O)Cn2cc(SCC(=O)N(C)c3ccccc3)c3ccccc32)CC(C)O1 (stereo not drawn)	.	-0.86
SMILES	CDC25B-CDK2 inh	TAR Tat displ
C=CCN(Cc1nc(-c2ccc(Cl)cc2)no1)S(=O)(=O)c1ccccc1	-0.06	1.5
COc1cc2c3c(c1OC)C1(C=CC(=O)C=C1)CC3N(C)CC2 (stereo not drawn)	8.3*	-3
COc1ccc(-c2cc(C(=O)OC(C)C)c3cc(Br)ccc3n2)cc1	15*	.
O=C1NC(c2ccco2)c2c1n[nH]c2-c1ccco1 (stereo not drawn)	5.3*	2.4
O=C1CSC(c2cccc(NS(=O)(=O)c3ccc(Cl)cc3)c2)N1 (stereo not drawn)	.	-0.4
O=C(c1ccco1)N1CCN(S(=O)(=O)c2ccccc2)CC1	-0.89	0.56
CCOC(=O)C1CCN(c2cc(NCC(=O)O)c3c4c(onc24)-c2ccccc2C3=O)CC1	5.9*	-5.8
COc1cccc(NC(=O)NCc2nnnn2-c2ccccc2)c1	.	1.7
CCc1cc2c(NC(C)CCc3ccco3)ncnc2s1 (stereo not drawn)	.	0.64
COCC(=O)Nc1ccc2nc(SCc3cc(=O)n4oc(C)cc4n3)sc2c1	.	11
O=C(NC1CC1)c1ccc2nc(-c3ccccc3)c(-c3ccccc3)nc2c1	.	1.5
COC(=O)C(N)Cc1ccc(O)c(O)c1 (stereo not drawn)	-2.2	-0.49
Cc1c(C(=O)CC#N)sc2ccc(Cl)cc12	-0.26	.
CNc1nc2cccnc2s1	8.2*	.
CCOC(=O)C1CCCN(c2cc(NCC(C)C)c3c4c(onc24)-c2ccccc2C3=O)C1 (stereo not drawn)	-1.2	0.8
COc1cc(-c2nc(-c3ccccc3)c(-c3cccs3)[nH]2)cc(OC)c1O	0.89	.
COc1cccc(C2CC(=O)N3CN(C4CCCCC4)CSC3=C2C#N)c1 (stereo not drawn)	5.3*	-0.12
CCCCSc1nnc2c(n1)OC(c1ccc(C)s1)Nc1ccc(Br)cc1-2 (stereo not drawn)	-0.97	.
Cc1cc(S(=O)(=O)[C@H]2CS(=O)(=O)C[C@@H]2N2CCN(C(=O)c3ccco3)CC2)ccc1F	-1.1	0.77
Cc1cc2c3c([nH]c2cc1S(=O)(=O)Nc1cccnc1)CCCC3=O	.	7.6*
N#CC1=C2N=C(N)c3ccccc3N2C2=C(C(=O)CCC2)C1c1ccc(Cl)cc1 (stereo not drawn)	-1.3	1.5
CN(C)CCCNc1cc(N2CCCCC2)c2noc3c2c1C(=O)c1ccccc1-3	0.05	1.7
CN(CCO)CCNc1cc(N2CCOCC2)c2noc3c2c1C(=O)c1ccccc1-3	-1.6	-5.5
Brc1ccccc1-c1nnc2sc(-c3cccnc3)nn12	-0.29	2.1
CCCC(O)c1nc2ccccc2n1CCC (stereo not drawn)	-1.2	0.27
SMILES	CDC25B-CDK2 inh	TAR Tat displ
COc1ccc(C2CC(=O)N3CN(c4ccc(Br)cc4)CSC3=C2C#N)c(OC)c1 (stereo not drawn)	6.4*	-1.8
Cc1cc(C)c(OCC(=O)N2N=C3CCC(C)CC3C2(O)C(F)(F)F)c(C)c1 (stereo not drawn)	-0.59	.
CCCS(=O)(=O)N1CCCc2ccc(NS(=O)(=O)c3cc(F)ccc3F)cc21	.	7.2*
COc1ccc(N2CSC3=C(C#N)C(c4ccc(SC)cc4)CC(=O)N3C2)cc1 (stereo not drawn)	2.8	-0.8
O=S(=O)(Nc1ccc(O)c(-c2c(O)ccc3ccccc23)c1)c1ccc(F)cc1	-0.51	.
COC(=O)C1=C(C(=O)OC)SC(=C2C(=S)C(C)(C)Nc3ccc(C)cc32)S1	18*	1.6
CCOc1cccc(-c2nc(=S)c3c([nH]2)Oc2c(cccc2OC)C3)c1O	5.3	23*
CC(C)CCNC(=O)C1CC2CCCN2C12C(=O)Nc1ccccc12 (stereo not drawn)	-3.1	2
CC(=O)NCCNC(=O)CCc1nc2sc3c(c2c(=O)[nH]1)CCCCC3	.	6*
C=C(C)C(CCC=C(C)C)C12C[C@@H](CC=C(C)C)C(C)(C)C(CC=C(C)C)(C(=O)/C(=C(/O)c3ccc(O)c(O)c3)C1=O)C2=O (stereo partly drawn)	.	8.3*
C=CCOc1ccc(C2CC(=O)Nc3c2c(C)nn3-c2nncc(-c3ccc(C)cc3)n2)cc1 (stereo not drawn)	-2	2.9
CCOc1cc(C2CC(=O)N3CN(c4ccc(OC)cc4OC)CSC3=C2C#N)ccc1O (stereo not drawn)	3.1*	-1.1
Cc1c(C(=O)O)sc2ncnc(N3CCN(c4ccccc4)CC3)c12	.	29*
